Compound activity: PubChem, National Center for Advancing Translational Sciences (NCATS)
Compounds with a hit are over-represented: about 17% of the library has one in this group of screens.
TGFb SMAD3 inh: blocks TGF-b signaling | HepG2 CAGA-GFP TGF-b/SMAD3 reporter, GFP fluorescence, 18 h; TGF-beta stimulated, 500 pg/mL final | Potency, µM (top dose mostly 46.1 µM), for the others: at the highest dose activity, negative = inhibition, most hits filed as inhibitors | actives 1.2% (n = 410,000); note: % is set by controls: 0 for no effect and ±100 for the full control effect; nearly all actives have a fitted effect of over 65% in size
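HEPG2 CAGA-GFP, 1000 cells/well; 2 h settle, 37 C; cpd via pin tool; TGF-b 500 pg/mL final; 18 h, 37 C; GFP imaging ex488/em500-530; %Activity normalised to -TGF-b and +DMSO controls; CRC fit, curve class.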
HT1080NT lethal: kills 2HG-producing HT-1080-NT fibrosarcoma cells. HT-1080-NT fibrosarcoma viability, CellTiter-Glo ATP luminescence, 48 h. Potency, µM (titrated, usually from 46.1 µM), for inactives: at the highest dose activity, negative = less viability, usual class: cytotoxic. actives 1.6% (n = 360,000);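 note: NT is the 2HG producing partner of a matched IDH1 knockdown line; 0% = DMSO-treated cells and -100% = media-only wells without cells; nearly all actives have a fitted effect of over 55% in size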
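Luminescent CellTiter-Glo readout after 48 hours of compound exposure at 37 degrees C defined viability of HT-1080-NT cells. Activity was normalized to DMSO wells and cell-free media wells; concentration-response curves were fitted and assigned curve classes.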
HT1080 IDH1KD tx: toxicity to HT-1080 IDH1 knockdown cells (counter line); actives 2% (n = 360,000); HT-1080 IDH1 knockdown viability, ATP luminescence, 48 h; Potency, µM (doses to about 46.1 µM), for the others: at the top dose activity, negative = toxicity, most hits filed as cytotoxic; AID 686971;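 note: 0% = DMSO wells and -100% = cell-free medium wells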
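In this qHTS, HT-1080 cells depleted of IDH1 are exposed for 48 h at 37 °C to compound titrations. Toxicity is scored from CellTiter-Glo luminescence, with DMSO as full viability and medium alone as none.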
HepG2 viability: counter-screen for TGF-b inhibitors: cytotoxicity in HepG2 cells. actives 0.76% (n = 410,000). HepG2 CAGA-GFP viability, ATP luminescence, 18 h. Potency, µM (top dose mostly 46.1 µM), without a hit: top-dose activity change, negative = cytotoxicity, most hits filed as cytotoxic
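CellTiter-Glo luminescence gave cytotoxicity after 18 hours at 37 degrees C. The cells were HepG2 CAGA-GFP in 1% FBS DMEM, stimulated with 500 pg/mL TGF-beta after compound addition. %Activity was normalised to no-cell wells (complete cell-killing) and DMSO (no toxicity), and curves were fitted and classified.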
DT40 TDP1 CPT: DT40-hTDP1 cell growth loss with CPT. actives 12% (n = 420,000). Potency, µM (series often up to 46.2 µM), for the others: at the highest dose activity change, negative = growth inhibition, usual class: inhibitors. chicken DT40 Tdp1-/-;hTDP1 cells + 20 nM CPT, ATP luminescence, 48 h; note: % is set by controls: 0 for no effect and ±100 for the full control effect; nearly all actives have a fitted effect of over 55% in size
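Chicken DT40 Tdp1-/- cells stably complemented with human TDP1 were seeded at 400 cells/well in medium containing 20 nM camptothecin, exposed to pin-transferred compounds, and grown at 37 °C for at least 48 hr. Viability was read as ATP luminescence.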
DT40 TDP1 no CPT: qHTS for Inhibitors of human tyrosyl-DNA phosphodiesterase 1 (TDP1): qHTS in cells in absence of CPT; DT40 Tdp1-/- hTDP1 cells, no CPT, ATP luminescence, 48 h; actives 15% (n = 420,000); AID 686978, 2013; Potency, µM (highest dose often 46.2 µM), inactives show at the top dose activity change, negative = growth inhibition, hits mostly inhibitors; note: % is set by controls: 0 for no effect and ±100 for the full control effect; nearly all actives have a fitted effect of over 55% in size
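Luminescent ATP content (CellTiter-Glo) served as the growth readout. Knockout chicken DT40 cells expressing human TDP1 were exposed to compounds without camptothecin for a minimum 48 hr at 37 °C.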
An asterisk follows results filed as active; ? = inconclusive; . = no result shown. Calls come from the whole dose curve; as a rule, active = well fitted curve in the direction sought with a large enough effect; inconclusive = small, poorly fitted or top-dose-only effect, or another doubt; inactive = no such curve, though single readings can be large; an effect the other way counts as inactive or inconclusive. Potency is the fitted concentration of half-maximal effect.

SMILES | TGFb SMAD3 inh | HT1080NT lethal | HT1080 IDH1KD tx | HepG2 viability | DT40 TDP1 CPT | DT40 TDP1 no CPT
COc1ccc(CNC(=O)CN2CCN(S(=O)(=O)c3ccccc3)CC2)cc1 | 28.8% | 5.0% | 1.2% | 15.9% | -24.9% | -21.5%
Cc1ccc(/C=N/NC(=O)c2cccc([N+](=O)[O-])c2)o1 | -3.9% | 0.0% | 20.0% | 7.7% | 13.8% | 7.4%
O=C1C2CC=CCC2C(=O)N1Nc1ccccc1 (stereo not drawn) | 0.8% | 20.6µM* | ? | 14.0% | 13.1% | -7.7%
COCCNc1c(-c2cc3ccc(C)c(C)c3[nH]c2=O)nc2ccccn12 | 0.4% | 8.7% | 6.2% | -0.3% | ? | 18.4µM*
O=C(Nc1ccc(S(=O)(=O)NCc2ccco2)cc1)c1ccc(F)cc1 | -14.6% | -11.6% | -4.7% | -14.6% | ? | ?
O=C(CCCCC(=O)NCCc1ccccc1)NCCc1ccccc1 | 22.4% | 15.8% | 24.9% | -16.9% | 9.1% | -9.9%
Cc1cc(/C=N/NC(=O)C(O)(c2ccccc2)c2ccccc2)c(C)n1-c1ccccc1 | -1.7% | -13.4% | -5.3% | 40.4% | ? | ?
O=C(NNc1c([N+](=O)[O-])cc(C(F)(F)F)cc1[N+](=O)[O-])c1ccco1 | ? | 20.6µM* | ? | -36.0% | 25.9µM* | 23.1µM*
Cc1ccc(Cl)cc1N1CCN(C(=O)COCc2cc(-c3ccc4c(c3)OCO4)on2)CC1 | -18.7% | . | . | -20.1% | -1.2% | -25.2%
COc1ccc(NC(=O)C[C@H]2C(=O)N(c3ccc(Br)cc3)C[C@@H]2CSC)cc1 | -9.1% | -20.1% | -29.1% | -39.3% | ? | 23.1µM*
Cc1ccc(NC(=O)CC2Nc3cccc4cccc(c34)NC2=O)cc1 (stereo not drawn) | 11.2µM* | . | . | -27.8% | ? | 6.51µM*
CCc1ccccc1NC(=O)Cn1c(=O)n(CCc2ccccc2)c(=O)c2ccccc21 | -3.5% | . | . | 1.5% | ? | ?
O=C(CCN1C(=O)c2ccccc2C1=O)NCc1ccc(Cl)cc1 | 25.4% | 18.1% | 10.0% | 12.3% | 9.1% | 3.9%
CCOP(=O)(OCC)C1NC(=O)N(c2ccccc2)C1=O (stereo not drawn) | -11.9% | 27.0% | 24.7% | -28.4% | 2.3% | 4.6%
O=C(COc1ccccc1)NC(=S)N1CCc2ccccc21 | 5.2% | -0.6% | 3.1% | -0.8% | ? | 16.4µM*
Cc1cc2c(cc1S(=O)(=O)Nc1cccc(Cl)c1C)n(C)c(=O)c(=O)n2C | -1.8% | . | . | 1.6% | 5.9% | ?
CCCOc1ccc(C(=O)C(CN2CCOCC2)c2ccccc2)cc1 (stereo not drawn) | 15.8µM* | 18.4µM* | 16.4µM* | -91.5% | 13µM* | 8.2µM*
COCc1nc2ccccc2n1CCCOc1ccccc1 | -2.8% | 5.5% | 4.5% | -0.8% | 23.1µM* | 25.9µM*
COc1ccc(Oc2ncc3nc(-c4cccs4)c(=O)n(CCC#N)c3n2)cc1 | . | . | . | . | -32.6% | -29.7%
O=C(Nc1cccc(S(=O)(=O)N2CCCCC2)c1)c1ccccn1 | 3.4% | 14.0% | 13.6% | -1.8% | -18.5% | -26.1%
COc1ccc(-n2nnnc2-c2cccc(OC)c2)cc1 | -22.4% | ? | 1.64µM* | -3.0% | 0.82µM* | 0.581µM*
FC(F)(F)c1nnc2ccc(NCc3ccccc3)nn12 | 4.0% | -2.4% | -0.3% | -1.1% | 11.5% | -28.0%
Cn1c(=O)c(C#N)c(-c2ccc(F)cc2)c2cc(C(=O)c3cc(Cl)cc(Cl)c3O)cnc21 | 17.8µM* | ? | ? | -44.9% | ? | ?
O=C(COc1ncnc2sccc12)NC1CCCCC1 | 0.9% | 10.5% | 8.5% | -3.4% | 1.5% | -1.8%
CCOc1cc(S(=O)(=O)Nc2cc(C)cc(C)c2)ccc1Cl | 22.4µM* | ? | ? | -101.3% | 16.4µM* | 16.4µM*
SMILES | TGFb SMAD3 inh | HT1080NT lethal | HT1080 IDH1KD tx | HepG2 viability | DT40 TDP1 CPT | DT40 TDP1 no CPT
O=C(C1CCC1)N1CCCc2cc(S(=O)(=O)N3CCN(c4cccc(Cl)c4)CC3)ccc21 | ? | . | . | -14.2% | ? | ?
CCOC(=O)c1cnc2c(Cl)cc(Cl)cc2c1Nc1ccccc1OC | -3.2% | . | . | -10.2% | -7.3% | -7.1%
Cn1c(=O)n(CC(=O)OCc2ccccc2)c(=O)c2c1nc1n2CCCN1C1CCCCC1 | -11.0% | 0.5% | -3.1% | -20.0% | ? | 23.1µM*
COC(=O)c1ccc(CSc2nc3ccccc3c(=O)n2-c2ccccc2)o1 | -6.0% | -13.2% | -0.2% | -5.6% | ? | ?
c1ccc(COc2ccc(OCCCCN3CCCC3)cc2)cc1 | -14.7% | -0.8% | -14.6% | -19.9% | ? | 23.1µM*
O=C(Cn1c2[n+](c3ccc(C(F)(F)F)cc31)CCCCC2)Nc1ccc(Br)cc1 | -8.5% | 1.9% | 8.6% | -2.2% | 5.3% | 4.5%
CNc1ccc(/C=C2\C=Cc3ccccc32)cc1Cl | ? | . | . | -21.9% | ? | ?
COc1ccc(-c2nc3scc(CCNS(=O)(=O)c4c(C)cc(C)cc4C)n3n2)cc1OC | 0.0% | . | . | 6.4% | 14.6µM* | 23.1µM*
COc1ccc(C2CC3(CC(C)(C)NC(=O)N3)Oc3cc(O)ccc32)cc1 (stereo not drawn) | -18.6% | 4.4% | 6.5% | 1.3% | ? | ?
CCOc1ccccc1NC(=O)CN1C(=O)COc2ccc(S(=O)(=O)NC3CCCC3)cc21 | -14.4% | . | . | -18.5% | 25.9µM* | ?
Cc1ccc(C(=O)OCCc2c(C)[nH]n(-c3ccccc3)c2=O)cc1 | -12.0% | -7.4% | -7.8% | 2.2% | -21.2% | -19.8%
O=C(N/N=C\c1ccc(-c2ccc([N+](=O)[O-])cc2)o1)c1ccc2c(c1)OCO2 | -0.4% | 10.5% | 11.1% | 4.8% | -24.1% | -16.9%
C/C(Cl)=C/Cn1c(SC(C)C)nc2c1c(=O)[nH]c(=O)n2C | 12.0% | -0.1% | -1.5% | -4.4% | ? | 16.4µM*
C/C(=N\NC(=O)c1ccco1)c1cc(Cl)sc1Cl | -1.3% | 14.5% | 11.4% | 2.0% | ? | -19.1%
